This note sets out measurements from PubChem BioAssay (EPA / NIEHS).

Several values for one entry are separate records, joined by “and”; a condition that tells them apart may be missing. Identical values can stand only once. More than one record can exist for a structure, and the calls need not agree. Activity calls are given as the source filed them. How the source made its calls: active means hit-call score of the fitted dose curve at least 0.9, where 1 is the maximum; inactive means score below 0.9.

Read-out in one test: Interleukin-8 (IL8), CXCL8 (gene 3576)
The experiment in a line: BSK_MyoF_IL8: BioMAP Diversity Plus: MyoF Assay for Interleukin-8 (IL8) Biomarker Activity (AID 2284261). Conditions: primary human lung fibroblasts. In outline:
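Lung fibroblasts (human primary) → chemical exposure → 24 h → IL-8 measured by ELISA. Signal increase scored versus DMSO control.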
Regarding `NC(=O)C(F)(F)C(F)(F)C(F)(F)C(F)(F)F`, the outcome was inactive.

Consider `C=C(C)C(=O)OCC(F)(F)C(F)(F)C(F)(F)F`, for which the outcome was inactive.

Regarding `C=CC(F)(F)C(F)(F)C(F)(F)C(F)(F)C(F)(F)C(F)(F)C(F)(F)C(F)(F)F`, the result was inactive.

As to `C=CC(=O)OCC(F)(F)C(F)(F)C(F)(F)C(F)(F)COC(=O)C=C`, the AC50 (in general, the midpoint of the concentration-response curve, whichever way the signal moves) was 19.5 µM (active) and 13.8 µM (active).

Turning to `C=C(C)C(=O)OCCC(F)(F)C(F)(F)C(F)(F)C(F)(F)C(F)(C(F)(F)F)C(F)(F)F`, the result was inactive.

As for `O=S(=O)(OCCOC(F)(F)F)C(F)(F)F`, the result was inactive.

Regarding `O=C(O)C(F)(OC(F)(F)C(F)(OC(F)(F)C(F)(F)C(F)(F)F)C(F)(F)F)C(F)(F)F` (stereo unspecified), the outcome was inactive.

On to `O=C(O)C(F)(F)C(F)(F)F`, for which the result was inactive.

As to `O=C(O)C(F)(F)C(F)(F)C(F)(F)F`, the outcome was inactive.

`OCC(F)(F)C(F)(F)C(F)(F)C(F)F`: the result was inactive.

With `O=C(Cl)C(F)(F)C(F)(F)C(F)(F)C(F)(F)C(F)(F)C(F)(F)C(F)(F)C(F)(F)F`, the outcome was inactive.

Regarding `OCCCC(F)(F)C(F)(F)C(F)(F)C(F)(F)C(F)(F)C(F)(F)C(F)(F)F`, the AC50 was 58.5 µM (active) and the outcome was inactive.

Regarding `CC(C)(C)C(=O)CC(=O)C(F)(F)C(F)(F)C(F)(F)F`, the result was inactive.

In the case of `FC(F)(I)C(F)(F)C(F)(F)C(F)(F)I`, the AC50 is 57.5 µM (active) and 48 µM (active) and 48.5 µM (active).

`O=S(=O)(O)C(F)(F)C(F)(F)C(F)(F)C(F)(F)C(F)(F)C(F)(F)C(F)(F)F`: the outcome was inactive.

As for `FC(F)(F)C(F)(F)C(F)(F)C(F)(F)CCI`, the half-maximal activity concentration (AC50) was 5.95 µM (active) and the result was inactive.

Consider `O=C(O)C(F)(F)C(F)(F)C(F)(F)C(F)(F)C(F)(F)C(F)(F)C(F)(F)C(F)(F)C(F)(F)C(F)(F)C(F)(F)C(F)(F)F`, for which the outcome was inactive.

For `C=CC(=O)OCC(F)(F)C(F)(F)C(F)(F)C(F)(F)C(F)(F)C(F)(F)C(F)(F)F`, the result was inactive.

With `FC(F)(F)C(F)(F)C(F)(F)C(F)(F)C(F)(F)C(F)(F)C(F)(F)I`, the outcome was inactive.

In the case of `O=C(O)C=C(C(F)(F)F)C(F)(F)F`, the result was inactive.

As to `O=C(O)C(F)(F)C(F)(F)C(F)F`, the result was inactive.

As for `Cc1ccc(S(=O)(=O)OCC(F)(F)C(F)(F)C(F)(F)C(F)(F)C(F)(F)C(F)F)cc1`, the outcome was inactive.

On to `FC(F)(F)C(F)(F)C(F)(F)C(F)(F)C(F)(F)C(F)(F)CC1CO1` (stereo unspecified), for which the result was inactive.

In the case of `FC(F)(F)C(F)(F)C(F)(F)C(F)(F)C(F)(F)C(F)(F)CCS`, the outcome was inactive.

In the case of `O=C(O)C(F)(F)C(F)(F)C(F)(F)C(F)(F)C(F)(F)C(F)(F)C(F)(F)C(F)(F)Cl`, the result was inactive.

With `OCC(F)(F)C(F)(F)C(F)(F)F`, the outcome was inactive.

Regarding `O=C(O)C(F)(F)C(F)(F)C(F)(F)C(F)(F)C(F)(F)C(F)(F)C(F)(F)C(F)(F)C(F)(F)C(F)F`, the outcome was inactive.

Turning to `FC(F)(Br)C(F)(F)C(F)(F)C(F)(F)C(F)(F)C(F)(F)Br`, the result was inactive.

Consider `O=C(O)C(F)(OC(F)(F)C(F)(OC(F)(F)C(F)(OC(F)(F)C(F)(F)C(F)(F)F)C(F)(F)F)C(F)(F)F)C(F)(F)F` (stereo unspecified), for which the result was inactive.

With `OCC(F)(F)C(F)(F)C(F)(F)C(F)(F)C(F)(F)C(F)(F)F`, the outcome was inactive.

Turning to `FC(F)(F)C(F)(F)C(F)(F)C(F)(F)C(F)(F)CCI`, the result was inactive.

Take `FC(F)(F)C(F)(F)C(F)(F)C(F)(F)C(F)(F)C(F)(F)C(F)(F)Br`: the result was inactive.

Regarding `N=C(N)C(F)(F)C(F)(F)C(F)(F)C(F)(F)C(F)(F)C(F)(F)C(F)(F)F`, the outcome was inactive.

As to `C=CC(F)(F)C(F)(F)C(F)(F)C(F)(F)C(F)(F)C(F)(F)C(F)(F)C(F)(F)C=C`, the outcome was inactive.

Read-out in the next test: CD90, THY1 (gene 7070)
In words: BSK_BF4T_CD90: BioMAP Diversity Plus: BF4T Assay for CD90 Biomarker Activity (AID 2284262). Conditions: primary human bronchial epithelial cells with fibroblasts. The method in brief:
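CD90 levels by ELISA after 24 h treatment of human bronchial epithelial cell/dermal fibroblast cultures, analysed versus DMSO. Overt cytotoxicity checked in parallel cultures by sulforhodamine B staining.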
For `NC(=O)C(F)(F)C(F)(F)C(F)(F)C(F)(F)F`, the result was inactive.

Turning to `C=C(C)C(=O)OCC(F)(F)C(F)(F)C(F)(F)F`, the result was inactive.

On to `C=CC(F)(F)C(F)(F)C(F)(F)C(F)(F)C(F)(F)C(F)(F)C(F)(F)C(F)(F)F`, for which the outcome was inactive.

Regarding `C=CC(=O)OCC(F)(F)C(F)(F)C(F)(F)C(F)(F)COC(=O)C=C`, the result was inactive.

As for `C=C(C)C(=O)OCCC(F)(F)C(F)(F)C(F)(F)C(F)(F)C(F)(C(F)(F)F)C(F)(F)F`, the result was inactive.

On to `O=S(=O)(OCCOC(F)(F)F)C(F)(F)F`, for which the outcome was inactive.

Turning to `O=C(O)C(F)(OC(F)(F)C(F)(OC(F)(F)C(F)(F)C(F)(F)F)C(F)(F)F)C(F)(F)F` (stereo unspecified), the outcome was inactive.

Consider `O=C(O)C(F)(F)C(F)(F)F`, for which the outcome was inactive.

For the compound `O=C(O)C(F)(F)C(F)(F)C(F)(F)F`, the outcome was inactive.

Turning to `OCC(F)(F)C(F)(F)C(F)(F)C(F)F`, the outcome was inactive.

As to `O=C(Cl)C(F)(F)C(F)(F)C(F)(F)C(F)(F)C(F)(F)C(F)(F)C(F)(F)C(F)(F)F`, the outcome was inactive.

As for `OCCCC(F)(F)C(F)(F)C(F)(F)C(F)(F)C(F)(F)C(F)(F)C(F)(F)F`, the AC50 was 30 µM (active) and 21.3 µM (active).

In the case of `CC(C)(C)C(=O)CC(=O)C(F)(F)C(F)(F)C(F)(F)F`, the outcome was inactive.

In the case of `FC(F)(I)C(F)(F)C(F)(F)C(F)(F)I`, the result was inactive.

Consider `O=S(=O)(O)C(F)(F)C(F)(F)C(F)(F)C(F)(F)C(F)(F)C(F)(F)C(F)(F)F`, for which the outcome was inactive.

For `FC(F)(F)C(F)(F)C(F)(F)C(F)(F)CCI`, the outcome was inactive.

Regarding `O=C(O)C(F)(F)C(F)(F)C(F)(F)C(F)(F)C(F)(F)C(F)(F)C(F)(F)C(F)(F)C(F)(F)C(F)(F)C(F)(F)C(F)(F)F`, the result was inactive.

On to `C=CC(=O)OCC(F)(F)C(F)(F)C(F)(F)C(F)(F)C(F)(F)C(F)(F)C(F)(F)F`, for which the result was inactive.

For `FC(F)(F)C(F)(F)C(F)(F)C(F)(F)C(F)(F)C(F)(F)C(F)(F)I`, the result was inactive.

As to `O=C(O)C=C(C(F)(F)F)C(F)(F)F`, the outcome was inactive.

In the case of `O=C(O)C(F)(F)C(F)(F)C(F)F`, the outcome was inactive.

Turning to `Cc1ccc(S(=O)(=O)OCC(F)(F)C(F)(F)C(F)(F)C(F)(F)C(F)(F)C(F)F)cc1`, the outcome was inactive.

Regarding `FC(F)(F)C(F)(F)C(F)(F)C(F)(F)C(F)(F)C(F)(F)CC1CO1` (stereo unspecified), the result was inactive.

Consider `FC(F)(F)C(F)(F)C(F)(F)C(F)(F)C(F)(F)C(F)(F)CCS`, for which the result was inactive.

With `O=C(O)C(F)(F)C(F)(F)C(F)(F)C(F)(F)C(F)(F)C(F)(F)C(F)(F)C(F)(F)Cl`, the AC50 is 30 µM (active) and the outcome was inactive.

Regarding `OCC(F)(F)C(F)(F)C(F)(F)F`, the outcome was inactive.

Take `O=C(O)C(F)(F)C(F)(F)C(F)(F)C(F)(F)C(F)(F)C(F)(F)C(F)(F)C(F)(F)C(F)(F)C(F)F`: the AC50 is 17.3 µM (active) and 1.67 µM (active).

On to `FC(F)(Br)C(F)(F)C(F)(F)C(F)(F)C(F)(F)C(F)(F)Br`, for which the outcome was inactive.

As to `O=C(O)C(F)(OC(F)(F)C(F)(OC(F)(F)C(F)(OC(F)(F)C(F)(F)C(F)(F)F)C(F)(F)F)C(F)(F)F)C(F)(F)F` (stereo unspecified), the outcome was inactive.

As for `OCC(F)(F)C(F)(F)C(F)(F)C(F)(F)C(F)(F)C(F)(F)F`, the result was inactive.

For the compound `FC(F)(F)C(F)(F)C(F)(F)C(F)(F)C(F)(F)CCI`, the result was inactive.

Regarding `FC(F)(F)C(F)(F)C(F)(F)C(F)(F)C(F)(F)C(F)(F)C(F)(F)Br`, the result was inactive.

As to `N=C(N)C(F)(F)C(F)(F)C(F)(F)C(F)(F)C(F)(F)C(F)(F)C(F)(F)F`, the result was inactive.

On to `C=CC(F)(F)C(F)(F)C(F)(F)C(F)(F)C(F)(F)C(F)(F)C(F)(F)C(F)(F)C=C`, for which the outcome was inactive.
